Assay results as given in PubChem BioAssay AID1850 (Southern Research Specialized Biocontainment Screening …, 2009).
Screen size: about 310,000 compounds; about 1,000 (0.32%) were called active. Not all results are given here. Results with a measured potency or affinity are listed apart. Values without a mark were called inactive. No rule for the calls is given here.

test: PhoP regulon inhibitors, Salmonella typhi PhoP promoter GFP reporter, confirmatory (AID 1850); settings: fluorescence, 4 h, at 50 µM, active compounds read high;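 also: 0% = induced wells with vehicle and 100% = uninduced wells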

| SMILES | inhibition [%] |
| --- | --- |
| COc1ccc(CC(=O)Nc2ccc(S(=O)(=O)Nc3ncccn3)cc2)cc1 | -0.86 |
| S=C(Nc1ccccc1)NC1CCN(Cc2ccccc2)CC1 | 2.12 |
| Cc1ccc(NC(=S)NC2CCN(Cc3ccccc3)CC2)cc1C | 7.22 |
| S=C(Nc1ccc(Cl)cc1)NC1CCN(Cc2ccccc2)CC1 | 1.82 |
| Fc1ccc(NC(=S)NC2CCN(Cc3ccccc3)CC2)cc1 | 17.7 |
| COc1ccc(CSc2nnc(Cc3sc(-c4ccccc4)nc3-c3ccccc3)o2)cc1 | 7.93 |
| NS(=O)(=O)c1ccc(NC(=S)N2CCN(Cc3ccc4c(c3)OCO4)CC2)cc1 | 3.73 |
| CC1Oc2ccccc2N(CC(=O)Nc2ccccc2F)C1=O (stereo not given) | -6.46 |
| Cc1cn(C2OC(COC(=O)c3ccccc3)C(O)C2O)c(=O)[nH]c1=O (stereo not given) | -7.25 |
| COc1cc([N+](=O)[O-])ccc1NC(=O)CSc1nnc(C)c(C)n1 | 13.2 |
| CSc1ccc(/C=C/C(=O)NC(=O)c2ccccc2O)cc1 | 13.3 |
| Clc1ccc(-c2cc(C3CCNCC3)[nH]n2)cc1 | 13.5 |
| c1ccc2c(-c3cc(C4CCNCC4)[nH]n3)cccc2c1 | -4.64 |
| CCOc1cccc(-c2c(C(=O)N/N=C(\C)c3ccncc3)nnn2-c2nonc2N)c1 | 0 |
| COc1ccc(CN2CCNC(=O)C2CC(=O)N(C)Cc2ccon2)c(OC)c1 (stereo not given) | -0.06 |
| CC1SC(c2ccc(F)cc2)N(CCc2ccccc2)C1=O (stereo not given) | 11.2 |
| O=C(COc1ccccc1Br)c1ccc(O)cc1O | -2.5 |
| N=c1c(C(=O)NCc2ccco2)cc2c(=O)n3ccccc3nc2n1CC1CCCO1 (stereo not given) | -2.9 |
| Cc1ccc(CNC(=O)c2cc3c(s2)CS(=O)(=O)C3)cc1 | -3.03 |
| Clc1cc2nc(-c3cccnc3Cl)[nH]c2cc1Cl | -3.66 |
| CSc1nc2ccc(Br)cc2[nH]1 | 2.46 |
| Cn1c(=O)oc2cc(S(=O)(=O)Nc3ccccc3O)ccc21 | -2.19 |
| Cc1cc(OCCCN2CCCC2)ccc1Cl | 1.13 |
| Clc1ccc(OCCN2CCCCC2)cc1Cl | 15 |
| Cc1cc(OCCN2CCOCC2)ccc1Cl | -0.55 |

| SMILES | inhibition [%] |
| --- | --- |
| CN1CCN(CCOc2ccc(Cl)c(Cl)c2)CC1 | 8.06 |
| CCCn1c2ccccc2c2nnc(SCC(=O)Nc3ncccn3)nc21 | 1.55 |
| CN(C)CCCn1c2c(c(SCC(=O)Nc3nccs3)nc1=O)CCC2 | -3.03 |
| O=C(Nc1cccc(Cl)c1)N1CCN(c2ncccn2)CC1 | 8.55 |
| COc1ccc(CC(=O)NCC(=O)N/N=C/c2ccc(C)o2)cc1 | -9.36 |
| C=CCNC(=S)NCc1cccnc1 | -7.66 |
| O=C(NNC(=O)C1CCCCC1)c1ccc(Br)cc1 | -2.98 |
| C/C(=N\NC(=O)c1cc(Br)ccc1O)c1ccccn1 | 1.41 |
| C/C(=N\NC(=O)c1ccc(F)cc1)c1ccccn1 | -3.7 |
| C/C(=N\NC(=O)c1ccccn1)c1ccc(Cl)cc1 | 0.75 |
| C/C(=N\NC(=O)c1ccc(Cl)c(Cl)c1)c1ccccn1 | 3.95 |
| COc1ccc(CCN2CC(C(=O)NCCc3ccccc3C)CCC2=O)cc1 (stereo not given) | 0.24 |
| Oc1cccc(/C=N/N=C/c2cccc(O)c2O)c1O | 21.8 |
| Oc1cccc(C=NCc2ccccc2)c1 | -11.2 |
| CN(/N=C/c1cc(Br)cc(Br)c1O)c1ccccc1 | 2.46 |
| COc1cc(Br)cc(/C=N/NC(=O)Cc2ccccc2)c1O | 5.08 |
| O=C(Cc1ccccc1)N/N=C/c1cc(Br)cc(Br)c1O | 6.54 |
| O/N=C/c1cc(Br)ccc1OCc1ccc(F)cc1 | 3.46 |
| Oc1c(Br)cc(Br)cc1/C=N/N1CCN(Cc2ccccc2)CC1 | -8.57 |
| Oc1c(C=NCc2ccc(F)cc2)[nH]c2ccc(Br)c(Cl)c12 | -22.5 |
| CCN(CC)CC(C)CNC(=O)CC(C(=O)N1CCc2ccccc21)n1ccnc1 (stereo not given) | -1.96 |
| CC1(C)C2(C#N)C(N)=NC3(OCCO3)C12C#N (stereo not given) | 4.42 |
| Cc1ccc(S(=O)(=O)N(C)c2ccc(N)cc2)cc1 | 8.98 |
| Cc1ccc2nc(SCc3nc4cc(Cl)ccc4c(=O)[nH]3)[nH]c2c1 | -3.53 |
| COc1cccc(C2C(=O)N(C3CCCCC3)CC(=O)N2Cc2ccc(F)cc2)c1 (stereo not given) | -2.24 |
